D1 agonist = human D1 receptor agonism | P21728 | HEK293 T-REx D1 cells, calcium flux, agonist mode | activation, % at 2 µM | hit rate 1% among 360,000
Target sequence (P21728 whole entry, looked up): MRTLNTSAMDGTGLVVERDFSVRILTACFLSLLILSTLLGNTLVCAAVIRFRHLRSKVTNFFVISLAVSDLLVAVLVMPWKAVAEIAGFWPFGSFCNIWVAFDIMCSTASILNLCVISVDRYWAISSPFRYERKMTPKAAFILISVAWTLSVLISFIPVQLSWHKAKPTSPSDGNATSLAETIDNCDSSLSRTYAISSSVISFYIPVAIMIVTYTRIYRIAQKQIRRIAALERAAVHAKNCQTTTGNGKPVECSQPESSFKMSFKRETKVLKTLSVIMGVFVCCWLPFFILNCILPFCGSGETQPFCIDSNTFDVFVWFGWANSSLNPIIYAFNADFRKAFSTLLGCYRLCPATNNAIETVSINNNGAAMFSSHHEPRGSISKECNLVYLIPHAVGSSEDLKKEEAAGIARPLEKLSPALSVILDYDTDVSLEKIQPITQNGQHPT
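Inducible HEK293 T-REx D1 cells, force-coupled to calcium signalling, were plated at 4000 cells/well with tetracycline and held overnight at 30 C. After no-wash calcium dye loading, compound-evoked calcium rise over 180 s flagged agonists.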
LDHA inh = blocks human lactate dehydrogenase A; hit rate 0.15% among 480,000; purified LDHA, NADH/diaphorase-resazurin fluorescence; hits give low values; P00338; activity change, % (values are at about 110 or 230 µM); in the data active means activity change below about -30%
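Enzyme activity of human lactate dehydrogenase 5 (2 nM; 0.06 mM NADH, 0.2 mM pyruvate, 5 min, RT) is measured via a resazurin/diaphorase fluorescence readout of residual NADH.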
D1 antag = antagonists of human D1 dopamine receptor; HEK293 TREx D1 cells, calcium flux, dopamine EC80; hits give low values; hit rate 3.2% among 360,000; AID 504652; activity change, negative = inhibition, % at 10 µM; in the data active means activity change below about -30%
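Using tetracycline-induced force-coupled D1 Hek293 cells and a calcium dye, signals were followed for 180 s after compound, then for 180 s after EC80 dopamine, to detect inhibitors.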
TRHR PAM = allosterically enhances the human TRH receptor; AID 493056; TRHR cells, fluo-8 calcium fluorescence, EC20 TRH enhancement; hit rate 0.66% among 360,000; enhancement, % at 2 µM; in the data active means enhancement above about 30%
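TRHR-expressing cells loaded with fluo-8 calcium dye were read kinetically (ex 480/em 530) during compound addition, then stimulated with an EC20 of TRH (10 nM final). Enhancement of the Gq-mediated intracellular calcium response was scored.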
TRHR ag = agonists of human TRH receptor. P34981. TRHR cells, calcium flux fluo-8, FDSS agonist mode. activation, % at 2 µM. hit rate 0.18% among 360,000
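Fluo-8-loaded TRHR cells; 10 s baseline, compound added, kinetic Ca2+ fluorescence read 1/s, agonist mode.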
D1 PAM = human D1 dopamine receptor positive modulation | AID 504651 | potentiation, % at 10 µM | hit rate 0.036% among 360,000 | HEK293 TREx D1 cells, calcium flux, dopamine EC20 potentiation | P21728; in the data active means potentiation above about 30%
Each line names hits and unclear results; the compound was inactive in the other large screens; ! = not active in a repeat. Shown are actives, neighbours in structure and some others; about 3.6% of the full set was active somewhere. Unless noted, no stated cut-off is given here; in the data, active means activation above about 30%; inactive means the rest.

O=C(NCc1ccco1)c1ccc(S(=O)(=O)N2CCCc3ccccc32)cc1	D1 antag -32
CC(=O)OCCn1c2nc(=O)[nH]c(=O)c-2nc2cc(C)c(C)cc21	D1 agonist 482, TRHR PAM 124, TRHR ag 161
Cc1ccc(Cn2nnc(C(=O)Nc3cc(C)ccc3C)c2N)cc1	D1 agonist 40.3
Fc1ccc(Nc2nc3nonc3nc2Nc2cccc(C(F)(F)F)c2)cc1	D1 antag -37
COc1ccc(CNC(=O)c2c(C)cc(=O)oc2C)cc1	D1 antag -33
CCCCN(CC)S(=O)(=O)c1ccc(C(=O)Nc2nnc(-c3cccs3)o2)cc1	D1 agonist 40
COc1cc(/C=C(/C#N)C(=O)c2c[nH]c3cccc(C)c23)cc(OC)c1	none (no result: D1 agonist, D1 antag, TRHR PAM, TRHR ag, D1 PAM)
CCOc1ccc(NC(=O)Nc2cc(-c3ccccc3)sc2C(=O)OC)cc1	none
C/C(=N\NC(=O)COc1cccc2ccccc12)c1cccs1	none
Cc1cccc(C(=O)N/C(=C/c2ccco2)C(=O)O)c1	none (no result: D1 agonist, D1 antag, TRHR PAM, TRHR ag, D1 PAM)
COP(=O)(OC)c1nc(-c2cccs2)oc1NCc1ccccc1Cl	none (no result: D1 agonist, D1 antag, TRHR PAM, TRHR ag, D1 PAM)
CCOC(=O)c1cnc2ccccc2c1Nc1cc(C(=O)O)ccc1C	TRHR PAM 37
O=C(NCCCN1CCOCC1)c1ccc(CS(=O)(=O)Cc2ccccc2Cl)o1	D1 antag -45
COc1ccc(/C=C/c2nccc3c2[nH]c2ccccc23)cc1	none (no result: D1 agonist, D1 antag, TRHR PAM, TRHR ag, D1 PAM)
COc1ccc(COCC(O)CN2CCN(S(=O)(=O)c3ccc(C(C)C)cc3)CC2)cc1 (stereo unspecified)	D1 antag -30
O=C(COC(=O)CCCOc1ccccc1)NNC(=O)c1ccc([N+](=O)[O-])cc1	none
O=C(OCc1cn([C@@H]2CN(C(=O)C3CCCCC3)[C@@H](c3ccc(Cl)cc3)C[C@H]2O)nn1)c1ccccc1	LDHA inh -35.3 (no result: D1 agonist, D1 antag, TRHR PAM, TRHR ag, D1 PAM)
O=C(CCc1ncc(-c2c(F)cccc2F)o1)N1CCSCC1	none (no result: D1 agonist, D1 antag, TRHR PAM, TRHR ag, D1 PAM)
O=C(c1ccc(Cl)cc1)[C@@H]1[C@H]2C(=O)[C@@H]3OC[C@@H](O3)[C@@H]12	none (no result: D1 agonist, D1 antag, TRHR PAM, TRHR ag, D1 PAM)
COc1ccc(C(=O)NC(CO)c2nnc(SCc3ccc(Cl)c(Cl)c3)n2C)cc1 (stereo unspecified)	D1 antag -34
O=C(CSc1nc2ccccc2[nH]1)Nc1ccc(F)cc1	none (no result: D1 PAM)
S=C(NCCc1ccccc1)NC1CCC(NC(=S)NCCc2ccccc2)CC1 (stereo unspecified)	none
Cc1ccc(S(=O)(=O)N(CC(=O)N/N=C\c2cccs2)c2cccc3cccnc23)cc1	none
Cc1ccccc1Nc1nnc(-c2ccc(C)c(S(=O)(=O)N3CCOCC3)c2)c2ccccc12	none
NNc1nc(Nc2ccccc2)nc(N2CCCCC2)n1	none
CCCCNC(=O)C1CC(c2cccc(F)c2)=NO1 (stereo unspecified)	D1 antag -45
COc1ccc(C(CNC(=O)CNC(=O)c2cccc(Cl)c2)N2CCCC2)cc1 (stereo unspecified)	D1 antag -37.4 (no result: D1 PAM)
COc1cccc2cc(-c3cc(=O)oc4cc(OC(=O)N5CCOCC5)ccc34)c(=O)oc12	none (no result: D1 agonist, D1 antag, TRHR PAM, TRHR ag, D1 PAM)
O=C(CCNC(=O)c1ccccc1)Oc1ccc([N+](=O)[O-])cc1	D1 antag -46
C/C(=N\N=C(N)N)c1cccc(Cl)c1	D1 antag -47
Cc1noc(C(=O)N2CCN(c3ccc(F)cc3)CC2)c1Cl	D1 antag -69
Cc1ccsc1/C=C/C(=O)c1ccc2ccccc2c1	none (no result: D1 agonist, D1 antag, TRHR PAM, TRHR ag, D1 PAM)
COc1cccc2cc(-c3cc(=O)oc4ccc(C)cc34)oc12	none (no result: D1 agonist, D1 antag, TRHR PAM, TRHR ag, D1 PAM)
COC(=O)c1ccccc1S(=O)(=O)N1CCC(C(=O)OCc2cccc(OC)c2OC)CC1	D1 agonist 44, D1 antag -39
c1cc(OCc2nnc(-c3cccs3)o2)cc(-n2cnnn2)c1	none (no result: D1 agonist, D1 antag, TRHR PAM, TRHR ag, D1 PAM)
CCOc1cc(NCc2ccccc2)c2ncn(C(C)C)c2c1	none (no result: D1 agonist, D1 antag, TRHR PAM, TRHR ag, D1 PAM)
Cn1c(SCc2cccc3ccccc23)nnc1-c1ccco1	none
Cc1cc(C)cc(C(=O)N(Cc2ccco2)C2CC2)c1	none (no result: D1 agonist, D1 antag, TRHR PAM, TRHR ag, D1 PAM)
COc1ccc(CCNC(=O)c2ccc(CS(=O)(=O)c3ccc(C)cc3)o2)cc1OC	D1 antag -31.2!
Cc1ccc(-c2nnc(Nc3ccc(O)cc3)c3ccccc23)cc1S(=O)(=O)NC(C)(C)CO	D1 antag -44
